Data from the supplement of paper PMC9942566.
± gives the standard deviation of the averaged measurements.

system: Serratia marcescens K904 PosmB-luxCDABE reporter (pMQ747); assay: PosmB-lux reporter fold induction (RLU/OD600 relative to no-compound control), highest over Biolog concentrations; higher = stronger Rcs reporter activation; conditions: wild type K904; 4 h
Experimental: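 Serratia marcescens K904 (wild type) or its isogenic ΔrcsB mutant, carrying the Rcs-dependent PosmB-luxCDABE reporter plasmid pMQ747, was grown in LB at OD600 0.1 in Biolog Phenotype MicroArray plates PM11-20 for 4 h at 30-32°C. Each compound is present at 3-4 proprietary concentrations (not stated); per the Fig. S1 legend the value given is the highest fold over those wells. Three independent trials.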

SMILES | PosmB-lux reporter fold induction
Cc1cc(NS(=O)(=O)c2ccc(N)cc2)no1 [Sulfa-methoxazole] (Biolog plate: PM12, well positions: G5-8) | 2.26 ± 0.52
C[C@H]1O[C@@H](n2cc(F)c(=O)[nH]c2=O)[C@H](O)[C@@H]1O [5-fluoro-5'-deoxyuridine] (Biolog plate: PM18, well positions: H1-4) | 1.12 ± 0.19
CC1(C)S[C@@H]2[C@H](NC(=O)[C@H](N)c3ccccc3)C(=O)N2[C@H]1C(=O)O [Ampicillin] (Biolog plate: PM13, well positions: A2-4) | 1.39 ± 0.02
CN(C)CCC=C1c2ccccc2CCc2ccccc21 [amitriptyline] (Biolog plate: PM20, well positions: A2-4) | 1.19 ± 0.11
CN(C)c1ccc(C(=C2C=CC(=[N+](C)C)C=C2)c2ccc(N(C)C)cc2)cc1 [crystal violet] (Biolog plate: PM20, well positions: E1-4) | 0.912 ± 0.13
Cn1c(=O)c2c(ncn2C)n(C)c1=O [caffeine] (Biolog plate: PM17, well positions: H5-8) | 1.68 ± 0.37
CCS(=O)(=O)CCn1c([N+](=O)[O-])cnc1C [tinidazole] (Biolog plate: PM18, well positions: F5-8) | 1.53 ± 0.081
Nc1ccc(S(=O)(=O)Nc2nccs2)cc1 [Sulfathiazole] (Biolog plate: PM12, well positions: F5-8) | 1.88 ± 0.029
